Source: PubChem BioAssay
NTR1 agonist: activates human neurotensin receptor 1; P30989; NTR1-U2OS beta-arrestin-GFP spot imaging, agonist mode; activation, % at 20 µM; actives 0.17% (n = 330,000);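 active = activation at or above 40% of the spot to cytoplasm intensity ratio, with at least 20 cells analyzed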;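 also: 0% = DMSO without peptide and 100% = 100 nM NTR1 peptide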
Target sequence (P30989 whole entry, looked up): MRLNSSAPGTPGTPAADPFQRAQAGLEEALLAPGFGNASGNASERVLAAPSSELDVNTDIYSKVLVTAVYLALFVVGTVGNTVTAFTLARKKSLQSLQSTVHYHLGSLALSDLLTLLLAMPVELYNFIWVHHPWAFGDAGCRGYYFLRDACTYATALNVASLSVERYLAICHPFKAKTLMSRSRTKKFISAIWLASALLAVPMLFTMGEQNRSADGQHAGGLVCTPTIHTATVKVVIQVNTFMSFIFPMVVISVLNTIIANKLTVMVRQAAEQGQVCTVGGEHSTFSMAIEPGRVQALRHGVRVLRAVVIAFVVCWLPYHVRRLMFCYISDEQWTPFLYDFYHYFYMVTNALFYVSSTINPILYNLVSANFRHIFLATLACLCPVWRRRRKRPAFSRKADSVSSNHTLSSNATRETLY
MEKK2 WT-MEK5: raises or lowers MEK5 binding to wildtype human MEKK2 PB1 domain. Q9Y2U5. bead flow cytometry, Alexa488-MEK5 binding to MEKK2 WT; actives lie on both sides. binding response (% of control), % at 10 µM. actives 1.1% (n = 290,000). AID 1531; in the data active = binding response below about 67% or above about 130%
TMEM16A act: mouse TMEM16A channel activation, primary screen. HEK293 TMEM16A/YFP-H148Q/I152L, iodide quench fluorescence; active compounds read low. B-score at 10 µM. actives 0.3% (n = 340,000);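 active = fluorescence-ratio B-score plate-corrected deviation score at least 3 library SD below zero, with starting fluorescence score within 5 deviations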;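 also: channel opened by trigger with iodide after compound preincubation; score built on the fluorescence ratio of max minus min over baseline; more negative score means more quench and so TMEM16A activation or potentiation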
ANO1 block: blocks the mouse calcium-activated chloride channel TMEM16A. HEK293 TMEM16A/YFP iodide influx fluorescence, ionomycin. AID 588511. Q8BHY3. actives 1.2% (n = 310,000). normalized B-score (activity score, 25-100; higher = stronger inhibition) at 10 µM;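 active = ratio plate-corrected score three or more library SD toward inhibition, starting fluorescence score within five deviations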;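 also: score derived from kinetic fluorescence span divided by baseline fluorescence per well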
MEKK3 PB1 HTS: modulators (inhibitors or enhancers) of MEK5 binding to human MEKK3 PB1 domain; Q99759; bead-based flow cytometry, Alexa488-MEK5 binding to MEKK3; actives lie on both sides; 0 = blocked by unlabeled MEK5, 100 = vehicle; binding response (% of control), % at 10 µM; actives 1.4% (n = 290,000);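 active = binding response more than 3 SD above or below the average of its plate-row segment, actives on both sides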;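 also: Alexa488 bead fluorescence after subtracting the streptavidin-only scavenger bead signal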
MEKK2 mut-MEK5: signal of MEK5 binding to mutant human MEKK2 PB1 domain | bead flow cytometry, Alexa488-MEK5 binding to MEKK2 mutant | percent response, % at 10 µM | actives 0.35% (n = 290,000) | AID 1530; in the data active = percent response above about 24%, passing the limit was not always enough
MEKK2wt confirm: raises or lowers MEK5 binding to wildtype human MEKK2, retest; bead flow cytometry, Alexa488-MEK5 binding to MEKK2 WT; actives lie on both sides; binding response (% of control), % at 10 µM; AID 1892; actives 2.4% (n = 5,900); shares compounds with MEKK3 PB1 HTS; in the data active = binding response below about 16% or above about 210%; inactive = in between
MEKK2mut confirm: signal of MEK5 binding to mutant human MEKK2, retest; percent response, % at 10 µM; shares compounds with MEKK3 PB1 HTS; AID 1893; bead flow cytometry, Alexa488-MEK5 binding to MEKK2 mutant; actives 2% (n = 5,900); in the data active = percent response mostly above about 71%, no sharp cut-off; inactive = mostly below about 38%;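 also: higher means compound restores mutant binding toward wildtype level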
MEKK3 confirm: confirmation of inhibitors of MEK5 binding to human MEKK3; bead flow cytometry, Alexa488-MEK5 binding to MEKK3; active compounds read low; actives 1.8% (n = 5,900); binding response (% of control), % at 10 µM; shares compounds with MEKK3 PB1 HTS; AID 1894;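 active = binding response below 72% of control, or above a set upper limit, though filed actives all read lower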;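 also: 100% = DMSO only wells and 0% = binding blocked by excess unlabeled MEK5; lower values mean stronger disruption of MEK5 binding to MEKK3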
Starred values were filed as active, the others as inactive; [ ] = another dose, or the depositor's remark. An excerpt weighted towards active compounds, which were near 3.4% of everything screened.

For COc1ccc(-n2c(=S)[nH]c3cc(C(=O)Nc4ccc(OC)c(OC)c4)ccc3c2=O)cc1 the results were MEKK2 WT-MEK5 103.0, TMEM16A act inactive, ANO1 block inactive, MEKK3 PB1 HTS 140.0*, MEKK2 mut-MEK5 -1.0, MEKK2wt confirm 94.0, MEKK2mut confirm -4.0 and MEKK3 confirm 100.0.
`CC(C)Oc1ccc(C(=O)OCC(=O)NCCNC(=O)COC(=O)c2ccc(OC(C)C)cc2)cc1` gave NTR1 agonist 3.7, MEKK2 WT-MEK5 106.0, TMEM16A act inactive, ANO1 block inactive, MEKK3 PB1 HTS 104.0 and MEKK2 mut-MEK5 5.0.
CN1CCN(CCCNC(=O)c2ccc(/C=C3/Sc4ccccc4N(Cc4cccc(Cl)c4)C3=O)cc2)CC1 was read as MEKK2 WT-MEK5 224.0*, TMEM16A act inactive, MEKK3 PB1 HTS 108.0, MEKK2 mut-MEK5 65.0*, MEKK2wt confirm 209.0*, MEKK2mut confirm 73.0* and MEKK3 confirm 110.0.
Screening COc1ccccc1-c1ccc(SCC(=O)N2CCOCC2)nn1 returned NTR1 agonist -0.2, MEKK2 WT-MEK5 94.0, TMEM16A act inactive, ANO1 block inactive, MEKK3 PB1 HTS 90.0 and MEKK2 mut-MEK5 -4.0.
O=S(=O)(Nc1cccnc1)c1cccs1 was read as NTR1 agonist 1.4, MEKK2 WT-MEK5 54.0, TMEM16A act inactive, ANO1 block inactive, MEKK3 PB1 HTS 41.0*[inhibitor], MEKK2 mut-MEK5 -24.0, MEKK2wt confirm 111.0, MEKK2mut confirm 14.0 and MEKK3 confirm 106.0.
Cc1ccc(S(=O)(=O)NNC(=O)Cc2cccn2C)cc1 was read as NTR1 agonist 3.1, MEKK2 WT-MEK5 98.0, TMEM16A act inactive, ANO1 block inactive, MEKK3 PB1 HTS 104.0 and MEKK2 mut-MEK5 1.0.
`CCN(CC)c1ccc(C=Nc2ccc(N(C)C)cc2)c(O)c1` gave NTR1 agonist -0.4, MEKK2 WT-MEK5 -21.0*, TMEM16A act inactive, ANO1 block inactive, MEKK3 PB1 HTS 94.0, MEKK2 mut-MEK5 79.0*, MEKK2wt confirm 100.0, MEKK2mut confirm -7.0 and MEKK3 confirm 101.0.
COc1ccc(-c2n[nH]c(C)c2-c2cscn2)c(O)c1 was read as NTR1 agonist -0.6, MEKK2 WT-MEK5 130.0, TMEM16A act inactive, ANO1 block inactive, MEKK3 PB1 HTS 133.0*, MEKK2 mut-MEK5 29.0, MEKK2wt confirm 101.0, MEKK2mut confirm -12.0 and MEKK3 confirm 98.0.
CCNC(=S)NNC(=O)c1cc(-c2cccc(C)c2)nc2ccccc12 was read as NTR1 agonist 0.0, MEKK2 WT-MEK5 100.0, TMEM16A act inactive, ANO1 block inactive, MEKK3 PB1 HTS 101.0 and MEKK2 mut-MEK5 1.0.
Screening COc1ccc(NC(=O)c2cc(-c3ccncc3)nc3ccccc23)c(OC)c1 returned NTR1 agonist -0.9 and TMEM16A act inactive.
Screening CCCCCCCCCC[n+]1cccc2c3ccccc3ccc21 returned MEKK2 WT-MEK5 213.0*, TMEM16A act inactive, MEKK3 PB1 HTS 119.0, MEKK2 mut-MEK5 10.0, MEKK2wt confirm 150.0, MEKK2mut confirm 22.0 and MEKK3 confirm 102.0.
Screening O=C1C2C3CCC(C3)C2C(=O)N1c1ccc2ccccc2c1 (stereo unspecified) returned NTR1 agonist 0.0, MEKK2 WT-MEK5 112.0, TMEM16A act inactive, ANO1 block inactive, MEKK3 PB1 HTS 101.0 and MEKK2 mut-MEK5 9.0.
For CC(C)NC(=O)C(OC(=O)c1ccccc1)C(OC(=O)c1ccccc1)C(=O)O (stereo unspecified) the results were NTR1 agonist 1.2, MEKK2 WT-MEK5 117.0, TMEM16A act inactive, ANO1 block inactive, MEKK3 PB1 HTS 123.0*, MEKK2 mut-MEK5 6.0, MEKK2wt confirm 109.0, MEKK2mut confirm 7.0 and MEKK3 confirm 104.0.
For CC1CCCCN1C(=O)CSc1nnc(-c2ccco2)o1 (stereo unspecified) the results were NTR1 agonist 0.8, MEKK2 WT-MEK5 107.0, TMEM16A act inactive, ANO1 block inactive, MEKK3 PB1 HTS 105.0 and MEKK2 mut-MEK5 10.0.
Cc1ccc(C(=O)NCCc2nnc3ccc(SCC(=O)Nc4ccccc4C)nn23)cc1 was read as NTR1 agonist -0.5, MEKK2 WT-MEK5 112.0, TMEM16A act inactive, ANO1 block inactive, MEKK3 PB1 HTS 109.0 and MEKK2 mut-MEK5 5.0.
`Cc1ccc(S(=O)(=O)N2CCOCC2)cc1C(=O)Nc1ccc2c(c1)OCCO2` gave NTR1 agonist -2.5 and TMEM16A act inactive.
Cc1[nH]c2ccccc2c1C(=O)CSc1n[nH]c(N)n1 was read as NTR1 agonist -1.2, MEKK2 WT-MEK5 100.0, TMEM16A act inactive, ANO1 block inactive, MEKK3 PB1 HTS 108.0 and MEKK2 mut-MEK5 -4.0.
Screening CCCCCCCCCCCCCCCC(O)C(N)CO (stereo unspecified) returned NTR1 agonist 0.9, MEKK2 WT-MEK5 220.0*, TMEM16A act inactive, ANO1 block inactive, MEKK3 PB1 HTS 102.0, MEKK2 mut-MEK5 38.0*, MEKK2wt confirm 161.0, MEKK2mut confirm 36.0 and MEKK3 confirm 107.0.
O=C(CC1C(=O)NCCN1CCCc1ccccc1)NCCc1ccccc1Cl (stereo unspecified) was read as NTR1 agonist -0.7, MEKK2 WT-MEK5 126.0, TMEM16A act inactive, ANO1 block inactive, MEKK3 PB1 HTS 102.0, MEKK2 mut-MEK5 31.0*, MEKK2wt confirm 146.0, MEKK2mut confirm 21.0 and MEKK3 confirm 103.0.
`CCOC(=O)COc1c(Br)cc(C2NC(=O)NC(C)=C2C(C)=O)cc1OC` (stereo unspecified) gave NTR1 agonist 0.7, MEKK2 WT-MEK5 104.0, TMEM16A act inactive, ANO1 block inactive, MEKK3 PB1 HTS 131.0*, MEKK2 mut-MEK5 0.0, MEKK2wt confirm 88.0, MEKK2mut confirm -13.0 and MEKK3 confirm 83.0.
